Results on 108 sequences are retold here after PubChem BioAssay AID1347426 (Functional Genomics Laboratory (NCATS/FGL), 2020).

Screen size: about 31,000 sequences; about 1,400 (4.5%) were called active. Many of the other results were omitted from the sample, so actives are more common in it than they were. A number with no mark means an inactive call.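 The calls were made as follows: active = median seed-adjusted z-score above 1 or below -1; inactive = the rest.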

A short description of the experiment: Novel Modifiers of Survival Motor Neuron (SMN) Protein: Gene Identification via Genome-wide siRNA Screen. To be noted: HEK293T SMN2-luciferase reporter, siRNA knockdown, 72 h; actives lie on both sides. The source says:
Spinal muscular atrophy (SMA) is the most common neuromuscular autosomal recessive disorder and one of the leading genetic causes of infant death. SMA results from mutations inducing loss of function or deletion in the survival of motor neuron-1 gene (SMN1), leading to deficiency of the survival motor neuron (SMN) protein. Although a second nearly identical gene, SMN2, is retained in humans, its expression primarily produces an aberrantly spliced isoform that is largely unstable and quickly degraded. We performed a genome-wide RNAi screen using a cell-based reporter assay to identify genes and pathways that modulate SMN protein stability. The screen identified over 200 genes that led to the greatest increase or decrease in luciferase expression.
Using HEK293T cells stably expressing a luciferase reporter that combines the promoter and splicing based cassettes in tandem with the major portion of the native SMN2 cDNA with luciferase, we performed a genome-wide RNAi screen to identify modulators of SMN protein levels. Luciferase is expressed when full-length SMN protein is generated with luminescence signal proportional to SMN protein levels. Our luciferase-based reporter assay was used to screen Ambion Silencer Select Human Druggable Genome siRNA library (10418 genes, 3 unique siRNAs per gene) using lipid-based reverse transfection.
Briefly, 1 pmol of each siRNA was spotted to a well of a 384-well plate (Corning, Corning, NY) and 20 microL of serum-free DMEM containing […] of Lipofectamine RNAiMax (Life Technologies, Carlsbad, CA) was then added to each well. Transfected cells were maintained at 37 degrees C in 5% CO2 for 72 hours, 20 microL of ONE-Glo Reagent (Promega) was added to wells for luciferase quantification. Raw luminescence reads were normalized to Ambion(R) Silencer(R) Negative Control #2 siRNA, then log10 transformed. A robust statistical measure of median absolute deviation (MAD) to standardize siRNA activities from each screen. Common Seed Analysis was used to help prioritize clean hits as opposed to those appearing to arise from seed based off-target effects. Candidate modulators were defined as the genes having a MAD score greater than 1.0 or less than -1.0.
With GAUUGGUGGUUGGAACAUUTT against ECE2, the median seed-adjusted z-score was 0.794.

As for GUGCAUGUAUGAAGCCGAATT against NDUFB10, the median seed-adjusted z-score was -0.39.

On to GCCUCCUUCUUUGACCGGATT against NACC1, for which the median seed-adjusted z-score was 1.59 (active).

With CAAACGUAUUAGUUCAGCATT against KIF20B, the median seed-adjusted z-score is 0.

In the case of CGGGCAUUCUUAUUAGUCATT against SLC2A2, the median seed-adjusted z-score is -0.498.

As to GCAUGGUCAUAGGCCUGAUTT against CYB561, the median seed-adjusted z-score is 0.

Regarding AGAUACUCACGGACAUUAUTT against COASY, the median seed-adjusted z-score is 0.

In the case of GAGUCUACCUAAUUCUGGATT against AURKA, the median seed-adjusted z-score was -0.108.

For the sequence CAAUGUUUGUCUGGUCAUATT against ZDHHC2, the median seed-adjusted z-score was 0.133.

Regarding GCCCAUUACUUUACCACUUTT against METTL4, the median seed-adjusted z-score is 0.244.

In the case of GGAGCGGAAUGAACUCAAATT against RILP, the median seed-adjusted z-score is 0.503.

For the sequence GGCCUUACCCUAAAUCGAATT against RARB, the median seed-adjusted z-score is 0.409.

With CUAUUUUACCUUUACAAGATT against ALDH1A2, the median seed-adjusted z-score was 0.564.

In the case of CGCUGUCUCGGGAGAGAAATT against SFRS3, the median seed-adjusted z-score is 2.74 (active).

For the sequence GGUAAUGCUUUAUUCCAAATT against ZNF677, the median seed-adjusted z-score was -0.441.

CCAAGUUUAUAUCAUAUUATT against GNG4: the median seed-adjusted z-score is -0.188.

GCAGAGUGCUUCCCAGUGATT against JRK: the median seed-adjusted z-score was -0.624.

For the sequence UGGUCUCAAUGACAGUAGATT against SNRPB, the median seed-adjusted z-score was -3.17 (active).

Turning to GACUGGUUAUUACGUCUUATT against SYNJ1, the median seed-adjusted z-score is 0.

CGUGCACUAUAUUGCAGUUTT against PRMT2: the median seed-adjusted z-score was 0.0895.

For AGAGCUAGAUGGAAGAACATT against SFRS3, the median seed-adjusted z-score was 2.74 (active).

Turning to GCACUUCUCUUAAGGACGATT against UNC13B, the median seed-adjusted z-score is -0.0216.

Take CUACUAUCCUGGUUCUGGATT against PROS1: the median seed-adjusted z-score was 0.436.

On to GGCACUCCAUGCUCACUGUTT against AGPAT1, for which the median seed-adjusted z-score is -1.38 (active).

With GGAUCCUUACUUCUUGUCATT against COQ2, the median seed-adjusted z-score is -0.0121.

As to GGUAGUCUAUCACUUCGAATT against TRIM37, the median seed-adjusted z-score was -0.108.

As to CACUCAGACGGGACGUUCATT against SCT, the median seed-adjusted z-score is -0.454.

In the case of GCGGAGAUCAGAUUAGUCATT against NCL, the median seed-adjusted z-score is 1.33 (active).

Turning to GCAUGAUCGGGAGGGUUUATT against PPID, the median seed-adjusted z-score was -0.206.

For the sequence GCAUACAUCAUGACCGUCATT against DUSP22, the median seed-adjusted z-score is 0.

With GGACUCAGGUCUCAUGUGATT against KRTAP5-7, the median seed-adjusted z-score was -0.279.

For AUACAGAUGAUAAACCAUUTT against ZBTB34, the median seed-adjusted z-score is 0.0298.

Take GCCCGUCUGCAGUACCUAATT against ADAP2: the median seed-adjusted z-score is -1.1 (active).

With CUCAAUCCAUAGUAAGUAUTT against ZNF678, the median seed-adjusted z-score is 0.172.

GCCUCUUGCUAGGCAUAGCTT against CLDN15: the median seed-adjusted z-score was 0.973.

With CUAUCCACCAUACAUUUCATT against NTM, the median seed-adjusted z-score was 0.

For the sequence GCUUUGACCGUGUCCGAAATT against STT3A, the median seed-adjusted z-score is 0.

With GAGCGACUUUGAUCACCAUTT against PANK2, the median seed-adjusted z-score is 0.121.

Turning to CUAUGGUAAUGUUUGCUUUTT against ZXDB, the median seed-adjusted z-score was 0.186.

Take CAGUUGAUAUUCAUAAAGATT against ABI2: the median seed-adjusted z-score is -0.0392.

In the case of CGAUCGACUCGGUGACUUUTT against COL7A1, the median seed-adjusted z-score is 1.08 (active).

In the case of GAUAUGACCGCGAAACCAATT against RPA4, the median seed-adjusted z-score was 0.132.

With GGACACAUCUCGGACAGCATT against KLK9, the median seed-adjusted z-score is -0.476.

With CAAUAUGCCUUUCUCUACATT against DNASE1L3, the median seed-adjusted z-score was 0.0678.

For GCAAUAGUCCCAAAAGCAATT against CD6, the median seed-adjusted z-score is -0.33.

For GCAAGAUCUUAUCCACAGATT against CIP29, the median seed-adjusted z-score was -1.18 (active).

Consider AACCCAUCGUUCCAUAUUATT against PPOX, for which the median seed-adjusted z-score is 0.519.

For the sequence CAGGAUCUGUUCAACCAAATT against VWA2, the median seed-adjusted z-score was 0.584.

As for GGACUUUGCUGCCUAAAUUTT against PIP5K1A, the median seed-adjusted z-score is 0.0924.

CAACACCGCCCACAACAAATT against TRIM25: the median seed-adjusted z-score is 0.859.

For the sequence GCGAGUGUGAGAAAACAUUTT against ZFP3, the median seed-adjusted z-score was 0.

For GGACAGUCUUCUGUAUGCATT against RBM39, the median seed-adjusted z-score was -1.82 (active).

For the sequence CCAGUCACUGCAUAACAUUTT against PSMD9, the median seed-adjusted z-score is 0.266.

Turning to GCAGUAUAUUACAAACAAATT against NAT2, the median seed-adjusted z-score is -0.0495.

Consider GGAUCCCGCUGCACAAGUUTT against CTSD, for which the median seed-adjusted z-score is -0.282.

On to AGAUCGCUGUCAAAACCCUTT against GFOD1, for which the median seed-adjusted z-score was 0.923.

As for CAGUGUUCGUUCAACCCUATT against ZNF665, the median seed-adjusted z-score is 1.13 (active).

As for GGGCUACAAACUGAACAAATT against LOC81691, the median seed-adjusted z-score was -0.285.

Consider GAGUAAACCUCGAAACCGATT against MAP3K13, for which the median seed-adjusted z-score is -0.121.

Turning to GAUUAUAAGUAUCUACGUUTT against GTPBP4, the median seed-adjusted z-score is 1.01 (active).

With GUCUGUAACUGAGCAAGGATT against YWHAZ, the median seed-adjusted z-score is 0.721.

Regarding GCCUCCCAGAUGAUCGUCATT against SLC6A13, the median seed-adjusted z-score was 0.267.

For GGAGAAAUCAGCUACAGGATT against SRD5A2, the median seed-adjusted z-score is 0.185.

As to GAGUUAUGGUGAACCCACATT against CDKN2B, the median seed-adjusted z-score is 0.0154.

As for CAGUGAAUCUUGGUUGUAATT against TBP, the median seed-adjusted z-score is -1.25 (active).

For the sequence CGCUGGACUUCGUCAAGAATT against KCNC4, the median seed-adjusted z-score was -0.433.

GAACAGAUCCGGAAGAAGATT against NR1H2: the median seed-adjusted z-score was 0.069.

As to GCUCUGUGCUCUCUAGUGATT against LEFTY1, the median seed-adjusted z-score was 0.383.

Regarding GAACAUUUCCAAGUCUGUATT against YSK4, the median seed-adjusted z-score is -0.181.

In the case of UGCUCUCUGUUGCAUUGAATT against IAPP, the median seed-adjusted z-score was -0.157.

In the case of CAAGUUCCUUAACAAGGAATT against EIF2B4, the median seed-adjusted z-score is 0.

With UAUGAGUUGUUGUUGGGAATT against NSUN5, the median seed-adjusted z-score is 0.118.

For the sequence GAAAAUCACCAAAACAUACTT against WHSC1, the median seed-adjusted z-score is 1.17 (active).

With CAGAGAACCUUCAAGUUAATT against ZNF239, the median seed-adjusted z-score is -0.191.

With CUCUUUAGCCGCUUCAUUATT against FMNL1, the median seed-adjusted z-score is -0.3.

For the sequence GAGCAGUCGCGAGAAGAUUTT against PPP1R12C, the median seed-adjusted z-score was -0.535.

Turning to GCGGAAAAGCUGUAUCUAUTT against POLR3E, the median seed-adjusted z-score was -0.55.

Take GAAUUGACUUCUUGUCUAATT against RAB41: the median seed-adjusted z-score was -0.534.

For GAUUGAUAGAGACAAUUCATT against RNGTT, the median seed-adjusted z-score is -1.55 (active).

For the sequence CACUACUAAAAACCUAAAATT against EFHD2, the median seed-adjusted z-score was 0.874.

GCCUAGACCUCUUCGCUUUTT against PASK: the median seed-adjusted z-score is 0.

Consider CAGAACCUGUUGUAGAAAATT against GSPT2, for which the median seed-adjusted z-score was 0.846.

As to GCUCAAGGCAUUCUACAAATT against SLC25A1, the median seed-adjusted z-score is 0.252.

Regarding GCACCUUCGUCCUCAACUUTT against PROC, the median seed-adjusted z-score was -0.228.

On to GCUUAUGGUUGAUCAGUUATT against RNF7, for which the median seed-adjusted z-score is -1.18 (active).

As for CGUGGAAGAUUUUCACAGATT against ZNF174, the median seed-adjusted z-score was 0.035.

With GGUUGUAGAGUUGAAAGUUTT against UBE2O, the median seed-adjusted z-score was 0.125.

In the case of CCAUAUAAGUUUACGUUUATT against TM9SF2, the median seed-adjusted z-score is 1.09 (active).

With CAACCAAGGUCAGUCUUAUTT against TFCP2L1, the median seed-adjusted z-score is -0.246.

For the sequence GAAGUUCAUACUAAGCGUATT against TPR, the median seed-adjusted z-score is -1.03 (active).

Regarding GCUUCGAAUGGAUCUAGAATT against MYH8, the median seed-adjusted z-score was 0.0648.

In the case of AGAUGUACCUAUGUCAAGATT against OVOL1, the median seed-adjusted z-score is -0.0414.

In the case of AGAUGAUCGCUGAGUUCAATT against TNNC2, the median seed-adjusted z-score was -0.773.

Consider GAAAAUCUAUCAGAACAUUTT against RAB14, for which the median seed-adjusted z-score is -0.0567.

With GGGAAUGACUGGAAGACGATT against TTF1, the median seed-adjusted z-score was 1.76 (active).

As for GGAUUAUGAAGAAUGGAAATT against ORC6L, the median seed-adjusted z-score was 0.

For GAGUUAAGUGAUAAGUAUATT against ZNF639, the median seed-adjusted z-score is 0.182.

Regarding GCCUACAUGUUUCUGCUGATT against RHO, the median seed-adjusted z-score is -0.267.

For CAUGGAACAUUGUGAGAAATT against RPS6KB1, the median seed-adjusted z-score was 1.4 (active).

For the sequence AGGUGAAACUUCGAAGACATT against TRPM3, the median seed-adjusted z-score is -0.633.

Regarding GACCGUUCACUGUACAACATT against FUT9, the median seed-adjusted z-score is 0.0444.

Consider CAUUAUCUCGUUUCCGGAATT against IFNGR2, for which the median seed-adjusted z-score is 0.148.

As to GCAAAACGGAGGAUUGAGATT against EIF5B, the median seed-adjusted z-score was 1.68 (active).

As to AAACAAUGGUUUGUGCAAATT against UCRC, the median seed-adjusted z-score was -0.93.

As to GGUAAUGACUCCACAGGGATT against SNRPN, the median seed-adjusted z-score was -0.571.

For GCAAUGCGUUCUUUCUAAATT against SIGLEC11, the median seed-adjusted z-score is -0.395.

GGGCUUAGGUGUGAUCAUUTT against USH2A: the median seed-adjusted z-score is 0.0673.

As for GGCUAACUCGAUUUAAGCATT against TIGD2, the median seed-adjusted z-score is -0.13.
